# Most compounds without a hit are left out; they make up all but 8% or so of the library.
# MCF10A rerep: DNA re-replication induction in MCF 10a cells; MCF 10A DNA re-replication, Hoechst nuclear intensity, 48 h; 350,000 compounds, 2.9% hits; AID 624296; Potency, µM (doses to about 46.1 µM), without a hit: top-dose activity, positive = re-replication, usual class: activators; further: % of control where 0% means no effect; nearly all actives have a fitted effect of over 50% in size
# HT1080 IDH1KD tx: kills HT-1080 cells with IDH1 knockdown | HT-1080 IDH1 knockdown viability, ATP luminescence, 48 h | Potency, µM (titrated, usually from 46.1 µM), for the others: at the highest dose activity, negative = toxicity, actives largely listed as cytotoxic | 360,000 compounds, 2% hits;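 further: 0% = DMSO wells and -100% = cell-free medium wells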
#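 Viability of IDH1-knockdown HT-1080 fibrosarcoma cells was assessed by CellTiter-Glo after 48 h at 37 °C with titrated compound; concentration-effect curves were classified by fit quality and response size.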
# HT1080-NT tox: kills 2HG-producing HT-1080-NT fibrosarcoma cells; Potency, µM (titrated, usually from 46.1 µM), without a hit: at the top dose activity, negative = less viability, actives largely listed as cytotoxic; 360,000 compounds, 1.6% hits; HT-1080-NT fibrosarcoma viability, CellTiter-Glo ATP luminescence, 48 h;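 further: NT is the 2HG producing partner of a matched IDH1 knockdown line; 0% = DMSO-treated cells and -100% = media-only wells without cells; nearly all actives have a fitted effect of over 55% in size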
#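 Read-out is CellTiter-Glo luminescence after 10 minutes at room temperature, following 48 hours' compound treatment of HT-1080-NT cells (750 cells/well, RPMI, 5% FBS, 37 degrees C).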
# SW480 rereplic: inducers of DNA re-replication in SW480 colon cancer cells | 340,000 compounds, 1.8% hits | Potency, µM (highest dose often 46.1 µM), inactives show at the highest dose re-replication activation, most hits filed as activators | SW480 DNA re-replication, Hoechst DNA content imaging, 48 h; further: % of control where 0% means no effect; nearly all actives have a fitted effect of over 55% in size
#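 Image-based read-out: total Hoechst fluorescence of nuclei (405 nm excitation, 500-530 nm emission), with hits raising the fraction of high-intensity nuclei. SW480 colon cells incubated 48 hr with compounds at 37 C.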
# KB-V1 MDR tox: kills drug-selected multidrug resistant KB-V1 cells; KB-V1 MDR cells viability, CellTiter-Glo, 72 h; Potency, µM (highest dose often 46.1 µM), most hits filed as cytotoxic; 400,000 compounds, 3.4% hits; AID 1347076; further: on the % scale 0 is the no-effect control and ±100 the full control effect; nearly all actives have a fitted effect of over 60% in size
#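 Drug-selected KB-V1 cells, grown in DMEM lacking phenol red with 10% FBS, receive compound titrations; after three days at 37 degrees C, surviving cell ATP is quantified by CellTiter-Glo luminescence and responses normalized and curve-fitted.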
# KB-3-1 tox: kills parental KB-3-1 adenocarcinoma cells | 400,000 compounds, 1.4% hits | KB-3-1 viability, CellTiter-Glo ATP luminescence, 72 h | Potency, µM (series often up to 46.1 µM), usual class: cytotoxic; further: on the % scale 0 is the no-effect control and ±100 the full control effect; nearly all actives have a fitted effect of over 60% in size
#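 Parental KB-3-1 viability, qHTS format: 72 h compound exposure, 37 °C; CellTiter-Glo; media-only wells and DMSO plates as controls; concentration-effect fits on corrected data.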
# Numbers without * were called inactive; i = inactive; u = inconclusive; x = no result shown; [ ] = dose if it differs, or a comment. The call rests on the fitted dose curve; in most records, active means well fitted curve in the direction sought with a large enough effect; inconclusive means small, poorly fitted or top-dose-only effect, or another doubt; inactive means no such curve, though single readings can be large; an effect the other way counts as inactive or inconclusive. Potency means the concentration at half of the fitted maximal effect.
SMILES,MCF10A rerep,HT1080 IDH1KD tx,HT1080-NT tox,SW480 rereplic,KB-V1 MDR tox,KB-3-1 tox
O=C(c1cn(Cc2ccccc2)nc1-c1cccnc1)N1CCN(Cc2ccccc2)CC1,10.2%,-1.5%,-0.3%[9.24 µM],-8.2%,i,i
CC(C)c1ccc2[nH]c(O)c(N=NC(=O)c3cccc(S(=O)(=O)N4CCCCC4)c3)c2c1,-0.3%,3.9%,6.4%,-1.6%,2.31µM*,u
COC(=O)c1cc(C(=O)N2CCN(c3ncccn3)CC2)cc([N+](=O)[O-])c1,59.9%,-0.2%,0.0%,-5.5%,u,i
CCOc1ccc(-c2cn3c(n2)sc2cc(C(=O)NCCCN4CCCCC4)ccc23)cc1,x,x,x,x,20.6µM*,u
COc1ccc(S(=O)(=O)N2CCN(C(=O)c3cccnc3)CC2)cc1OC,-5.5%,1.8%,-0.8%,-40.4%,i,i
CC(C)=CCC/C(C)=C/C(N)=O,-0.8%,1.3%,14.9%,-5.4%,i,i
CC(=O)c1ccc(N2CCN(S(=O)(=O)c3ccc4c(c3)CC(C)N4C(=O)C3CC3)CC2)cc1 (stereo unspecified),-1.7%,-7.9%,-4.5%,u,i,u
CCOC(=O)c1cccc(NC(=O)CSc2nnc(-c3ccoc3C)n2CC)c1,17.9%,4.1%,13.1%,0.6%,i,i
CC1=C(C(=O)Nc2ccc(C)cc2Cl)C2(CCCCCC2)OC1=O,x,x,x,x,i,i
COc1cc(/C=N/NC(=O)c2ccc(O)cc2)ccc1Oc1ccc([N+](=O)[O-])cn1,3.2%,18.4µM*,u,18.9%,i,i
Cc1ccc(-c2cc(C(=O)O)n[nH]2)s1,0.3%,u,23.7%,4.1%,i,i
O=C(Nc1nc2ccccc2[nH]1)c1ccccc1F,u,5.8µM*,4.61µM*,u,7.31µM*,u
Oc1ccc(Br)cc1-c1cc(-c2ccc(Cl)cc2)n[nH]1,14.6µM*,23.1µM*,23.1µM*,14.6µM*,10.3µM*,18.4µM*
COC(=O)c1ccccc1NC(=O)CN(c1cc(OC)ccc1OC)S(C)(=O)=O,3.2%,6.8%,2.8%,-11.1%,i,i
CCc1ccc(N2CC(C(=O)Nc3ccc(C)c(S(=O)(=O)N4CCOCC4)c3)CC2=O)cc1 (stereo unspecified),0.7%,0.3%,-1.9%,0.4%,23.1µM*,i
Cc1ccc(CONC(=O)c2ccccc2Cl)cc1,-0.9%,-12.1%,2.7%,-2.9%,i,i
Cc1cc(C)c(S(C)(=O)=O)c(=O)[nH]1,4.5%,17.2%,20.0%,-8.5%,i,i
CC/C(=N\Nc1nncc2ccccc12)c1ccc(F)cc1,5.2%,-0.2%,12.4%,2.5%,i,i
Oc1ccc(N=Nc2ccc3c(c2)OCCO3)c2ncccc12,u,3.66µM*,u,10.9%,u,i
CN(C)CCNc1ccc(CO)c2oc3ccc(O)cc3c(=O)c12,26.6%,20.6µM*,u,u,i,16.4µM*
COCCN(C(=O)c1csnn1)C(C(=O)NC1CCCC1)c1ccccc1 (stereo unspecified),-15.5%,1.0%,0.5%,-16.9%,i,i
COc1ccc(/C=C2\N=C(C(C)(C)C)OC2=O)c(OC)c1,23.1µM*,-0.4%,-0.9%,-0.9%,i,i
CCC(C)NC(=O)CNC(=O)c1nn(-c2ccc(OC)cc2OC)c(=O)c2ccccc12 (stereo unspecified),134.9%,0.0%,4.5%,-13.1%,i,i
NC(N)=Nc1nc(-c2ccccc2)c2cc(F)ccc2n1,u,20.6µM*,20.6µM*,8.1%[1.84 µM],i,23.1µM*
CCN(c1ccccc1)S(=O)(=O)c1cc(C(=O)OCC(=O)c2c(N)n(C)c(=O)n(C)c2=O)ccc1C,5.9%,-2.9%,-2.7%,-4.6%,i,i
SMILES,MCF10A rerep,HT1080 IDH1KD tx,HT1080-NT tox,SW480 rereplic,KB-V1 MDR tox,KB-3-1 tox
O=C(c1cc(-c2ccco2)nc2ccccc12)N1CCN(Cc2ccccc2)CC1,u,-10.0%,-11.2%,3.1%,i,i
COc1cc(-c2nnc3n2N=C(c2ccccc2)CS3)cc(OC)c1OC,u,1.16µM*,2.06µM*,u,i,u
Cc1nc(NCc2ccccn2)c2c3c(sc2n1)CCCC3,u,-21.3%,-25.0%,9.0%,i,i
Cc1ccc(C2(c3noc(CN4CCC(C(=O)N5CCOCC5)CC4)n3)CCCC2)cc1,-0.3%,5.7%,20.1%,-3.7%,u,i
COc1ccccc1N1CCN(C(=O)c2cc(N3C(=O)C4C5CCC(C5)C4C3=O)ccc2Cl)CC1 (stereo unspecified),9.7%,-0.7%,-0.5%,-2.2%,4.11µM*,i
Cc1cccc(NC(=O)C2CCN(c3nc4ccccc4[nH]3)CC2)c1C,x,x,x,x,i,i
COc1ccccc1NS(=O)(=O)c1cc([N+](=O)[O-])ccc1N/N=C/c1c(C)[nH]c2ccccc12,u,-14.2%,-24.7%,11.8%,i,i
O=C(C[n+]1cc(-c2ccccc2)n2c1CCC2)Nc1nc(-c2ccc(F)cc2)cs1,7.6%,-7.3%,-9.5%,-0.2%,i,20.6µM*
COc1cc(/C=C/C(=O)N2CCCN(C(=O)/C=C/c3cc(OC)c(OC)c(OC)c3)CC2)cc(OC)c1OC,-7.5%,-0.6%,9.2%,u,i,u
COc1ccc(-c2nc3c(C)cc(Br)cn3c2Cc2ccccc2)cc1OC,x,u,u,x,i,i
CC(C)(C)NC(=O)CSc1nnc(-c2c[nH]c3ccccc23)o1,21.2%,12.1%,9.0%,-46.6%,i,i
CCN(CC)S(=O)(=O)c1ccc2c(c1)c(=O)c(C(=O)NCc1cccs1)cn2C,-31.3%,5.6%,4.2%,-124.8%,6.51µM*,i
Cc1cc(C)c2c(N)c(C(=O)Nc3ncc(C)s3)sc2n1,9.2µM*,u,u,u,u,i
Clc1ccc(OCCCN2CCc3ccccc3C2)c(Br)c1,7.8%,-10.4%,-22.5%,1.3%,i,i
O=C(NCc1ccco1)c1cc2ccc(O)cc2oc1=O,5.8µM*,u,u,u,i,u
COc1ccc(CN2CCN(c3ccccc3OC)CC2)cc1OC,2.06µM*,-11.8%,-3.1%,-17.1%,u,i
COC(=O)C1=CN(c2ccc(OC)cc2)C(N)=C(C#N)C1c1ccc(OC)cc1 (stereo unspecified),x,-15.2%,-17.2%,x,i,i
CC(=O)c1cccc(NC(=O)c2cccc3c(-c4cnn(C)c4)coc23)c1,x,18.2%,10.3%,x,u,i
